Screening data from PubChem.
The entries come from a sample that favours hits as a whole.
NS1 inh = qHTS Assay for Inhibitors of Influenza NS1 Protein Function | Potency, µM (highest dose often 46.1 µM), without a hit: at the top dose activity, positive = more growth | hit rate 0.4% among 270,000 | AID 2326, 2010; calls by dose curve; note: potency is the fitted concentration of half-maximal effect; actives are rising curves; nearly all actives have a fitted effect of over 50% in size
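Compounds were scored for reversing the slow growth caused by influenza A NS1 in S. cerevisiae, measured by optical density at 600 nm. Assay medium contained 2% galactose at pH 6.0; NS1-free yeast of the same strain were the positive control.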
AmpC inh detg = qHTS Inhibitors of AmpC Beta-Lactamase (assay with detergent) | hit rate 0.041% among 370,000 | AmpC hydrolysis of nitrocefin, absorbance 480 nm, 0.01% Triton | Potency, µM (series often up to 114 µM), without a hit: top-dose activity change, negative = inhibition, usual class: inhibitors | P00811 | AID 485294, 2010;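 note: potency is the fitted concentration of half-maximal effect; 0% = no-compound wells and -100% = no-enzyme wells; nearly all actives have a fitted effect of over 25% in size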
Target sequence (P00811 whole entry, looked up): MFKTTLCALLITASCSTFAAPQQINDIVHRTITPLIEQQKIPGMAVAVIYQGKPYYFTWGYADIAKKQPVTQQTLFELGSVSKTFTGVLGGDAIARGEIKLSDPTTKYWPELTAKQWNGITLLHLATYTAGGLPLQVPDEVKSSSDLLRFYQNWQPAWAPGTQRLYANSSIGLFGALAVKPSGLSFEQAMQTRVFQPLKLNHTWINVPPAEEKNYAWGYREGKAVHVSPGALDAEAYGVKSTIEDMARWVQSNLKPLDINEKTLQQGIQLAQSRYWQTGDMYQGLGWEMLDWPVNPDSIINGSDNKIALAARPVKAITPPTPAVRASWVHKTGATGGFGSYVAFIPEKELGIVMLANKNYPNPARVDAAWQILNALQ
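AmpC (5.3 nM in the dispensed reagent) in 20 mM phosphate pH 7.0 with 0.01% (detergent screen) or 0.0001% Triton X-100 was preincubated with compounds for 15 min at room temperature. Nitrocefin was then added from an 800 uM solution, and hydrolysis was followed at 480 nm.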
Cycloheximide cs = Cycloheximide Counterscreen for Small Molecule Inhibitors of Shiga Toxin; cell reporter, cycloheximide protein synthesis inhibition counterscreen; hit rate 12% among 300,000; AID 2314, 2010; max response, %; in the data active = max response mostly above about 13%, no sharp cut-off; inactive = mostly below about 14%; note: read at 38.3 µM for the half of the compounds with a filed dose; 0% is about no effect
Shiga inhibitor = A qHTS for Small Molecule Inhibitors of Shiga Toxin. Vero cells, Shiga toxin protein synthesis inhibition reporter. inhibition, % at 38.7 µM. hit rate 9.2% among 290,000; in the data active = inhibition mostly above about 28%, no sharp cut-off; inactive = mostly below about 43%; note: 0% is about no effect
AmpC inh no detg = qHTS Inhibitors of AmpC Beta-Lactamase (assay without detergent); AmpC nitrocefin hydrolysis, absorbance 480 nm, 0.0001% Triton; P00811; hit rate 0.52% among 330,000; Potency, µM (doses to about 57.1 µM), without a hit: top-dose activity change, negative = inhibition, actives largely listed as inhibitors;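 note: potency is the fitted concentration of half-maximal effect; plate controls were no compound for no effect and no enzyme for full effect; nearly all actives have a fitted effect of over 20% in size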
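20 mM phosphate pH 7.0 + 0.01% (detergent screen) or 0.0001% Triton X-100; 5.3 nM AmpC reagent; cpd preinc 15 min RT; nitrocefin (800 uM stock) to start; A480 q20 s × 4 min; Activity was normalised to no-enzyme and no-compound control wells.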
The depositor's hits bear a star; ? = inconclusive; / = no result shown; + = active, no number; [ ] = another dose, or the depositor's remark. Unless noted, calls come from the whole dose curve; as a rule, active = well fitted curve in the direction sought with a large enough effect; inconclusive = small, poorly fitted or top-dose-only effect, or another doubt; inactive = no such curve, though single readings can be large; an effect the other way counts as inactive or inconclusive.

SMILES	NS1 inh	AmpC inh detg	Cycloheximide cs	Shiga inhibitor	AmpC inh no detg
COc1ccc(/C=C/C(=O)Nc2ccccc2)cc1S(=O)(=O)N1CCOCC1	0.9%	5.1%	10.7*	16.6	23.1%
O=C(NC1=NCCS1)c1ccc(Cl)c(S(=O)(=O)N2CCCCCC2)c1	-3.5%	2.4%	18.5*	35.5	-15.3%
COc1ccc(C(=O)N=c2sc3c(C)ccc(OC)c3n2C)cc1	9.9%	?	37.1*	66.0*	1.12µM*
Cc1ccccc1NC(=O)CSc1nc2c(c(=O)n(C)c(=O)n2C)n1Cc1ccccc1F	/	-0.8%	/	/	/
O=c1[nH]n(-c2ccccc2)c(=O)c(Cl)c1Cl	7.3%	?	0.7	-7.9	-16.4%
COc1ccc(-c2ncc(CN3CCN(CCC(C)C)C(CCO)C3)cn2)cc1 (stereo not drawn)	-2.6%	-4.1%	32.6*	65.6*	56.6%
Cc1nc2ccccc2c(=O)n1/N=C/c1ccc(C(C)C)cc1	-6.7%	-8.1%	21.6*	37.6*	35.2%
O=C(Nc1cccc2cccnc12)c1cc(F)c(F)cc1Cl	-11.3%	-11.4%	29.0*	/	-27.3%
COc1ccc(NC(=O)CCCn2c(=O)oc3ccccc32)cc1Cl	-2.1%	2.5%	66.1*	64.2*	-6.1%
Cc1ccccc1Oc1ccccc1N	/	-11.9%	2.4	12.3	-14.7%
C(=N\Nc1nc2ccccc2s1)/c1ccc2c(c1)OCO2	15.8%	?	71.9*	89.9*	-39.9%
Nc1nsc2ccccc12	-63.9%	-3.1%	23.8*	10.4	-9.2%
Cc1nn(C(C)c2nc(-c3ccccc3)no2)c(C)c1[N+](=O)[O-] (stereo not drawn)	-2.6%	?	6.0	-11.0	0.0%
Cc1ccccc1-c1nn2c(=O)cc(CN3CCN(S(=O)(=O)c4ccc(Cl)cc4)CC3)nc2s1	/	-1.6%	/	/	/
CC(=O)Nc1ccc(SCC(=O)c2cc(C)ccc2C)cc1	-15.3%	-5.7%	4.1	-10.2	14.1%
CN(C)c1ccc(/C=C(\Cl)c2nc3ccccc3s2)cc1	26.5%	6.5%	65.8*	79.3*	-19.9%
CCOn1c(=O)c(-c2cc3ccccc3o2)[n+]([O-])c2ccccc21	-0.4%	?	47.3*	163.4*	-24.0%
Cc1cc(C)c2c(CN3CCCCC3)cc(=O)oc2c1	4.0%	-10.1%	10.8*	6.6	-22.4%
O=S(=O)(Nc1ccn(-c2ccccc2)n1)c1ccc(Br)cc1	-29.0%[9.22 µM]	-10.6%	16.0*	42.4	?
CCOC(=O)c1c(/N=C/N(C)C)sc(/C=N/Nc2ccccc2)c1-c1ccccc1Cl	14.7%	-10.9%	-1.3	4.6	-19.5%
COc1ccc(C(=O)COC(=O)c2cccc(-n3cnnn3)c2)c(OC)c1	/	-2.9%	/	/	-21.8%
Cc1nn(Cc2c(F)c(F)c(F)c(F)c2F)c(C)c1NC(=O)c1cccc(COc2ccc(Cl)cc2)c1	30.0%	?	83.3*	135.8*	-19.0%
Cc1c([C@@H](C)C2NC[C@H](C)C[C@@H]2O)ccc2c1C[C@@H]1[C@H]2CC=C2C[C@@H](O)CC[C@@]21C (stereo partly drawn)	-3.3%	/	/	/	/
NC(=O)C1CCN(C(=S)NCCc2ccccc2)CC1	-0.1%	-5.1%	17.7*	16.3	3.8%
O=C(O)c1ccc(SCc2cnc(Cl)s2)cc1	-113.9%	?	-2.0	-11.9	-12.3%
SMILES	NS1 inh	AmpC inh detg	Cycloheximide cs	Shiga inhibitor	AmpC inh no detg
CCc1nnc(NC(=O)c2ccc(COc3ccccc3C)o2)s1	3.9%	-0.2%	-1.9	-4.5	-15.7%
Cc1c(C(=O)N(C)CCCCN2CCOCC2)oc2c(F)cccc12	1.3%	-12.2%	15.2*	/	21.5%
Cc1cccc(C)c1NC(=O)N1CCC(C(=O)c2ccc(F)cc2)CC1	13.3%	-17.5%	1.4	3.0	-5.5%
Brc1ccc(-c2nn3c(-c4ccccn4)nnc3s2)o1	-45.2%	-14.4%	14.2*	24.6	-19.9%
COC(=O)c1sccc1N/N=C/c1cccc(Oc2ccccc2)c1	7.3%	-13.0%	39.6*	38.3*	-25.2%
O=C(Cc1ccc2cccnc2c1)c1ccc(O)cc1O	-31.6%	-9.4%	29.1*	33.9*	-33.8%
O=C(Cc1ccccc1)Nc1ccc(NC(=O)c2ccco2)cc1Cl	?	-1.7%	11.8	31.8	-15.7%
O=C(COC(=O)c1cccc(S(=O)(=O)NCc2ccccc2)c1)c1ccc2c(c1)OCCO2	?	?	11.0	23.5	-27.6%
Clc1ccc(CSC2=NCCN2)cc1Cl	0.0%	/	/	/	/
C[C@H]1[C@H](c2ccccc2)C[C@@H](C(=O)O)C1(C)C	/	2.0%	/	/	0.4%
CN=C(Nc1ccc(Cl)cc1)c1ccc(C(F)(F)F)cc1	-14.9%	?	14.7*	26.8	47.4%
O=C(NCc1cccc(Br)c1)c1ccc(-n2cnc3cccnc32)cc1	/	-7.1%	/	/	/
CN1c2ccccc2C(=O)NC1c1ccc(Cl)cc1 (stereo not drawn)	/	-6.3%	11.6*	36.6	-31.3%
CN1CCC[C@@H]1c1cccnc1.O=C(O)c1ccccc1O.O=C([OH2+])c1ccccc1O.O=C([OH2+])c1ccccc1O.O=C([OH2+])c1ccccc1O.[Cu]	0.0%	/	/	/	/
COc1ccc(C(=O)C(C)OC(=O)COc2ccccc2)cc1 (stereo not drawn)	/	/	/	/	-12.0%
O=C(CSc1nnc(SCc2ccccc2)s1)N/N=C/c1ccc(Cl)cc1Cl	-6.6%	-14.6%	-3.2	-8.4	-21.8%
Cc1cccc(N2CCN(C(=O)c3ccc(CNc4c(N5CCC(C)CC5)c(=O)c4=O)cc3)CC2C)c1 (stereo not drawn)	/	-8.2%	7.6	-7.0	26.6%
COc1ccc(-c2onc(C)c2C)cc1S(=O)(=O)N1CCc2ccccc21	/	3.3%	/	/	/
Cc1ccccc1Nc1nc(N)nc(CCl)n1	1.3%	-0.7%	34.3*	51.8*	-43.3%
COC(=O)c1ccc(CSc2nc3ccccc3s2)o1	-45.8%	1.1%	55.6*	47.9*	-21.9%
O=C(CCn1c(=O)oc2ccccc21)Nc1ccc2c(c1)OCCO2	3.2%	13.0%	71.3*	79.8*	-29.4%
Cc1ccc(C(=O)Nc2cccc(O)c2)cc1S(=O)(=O)N1CCCCCC1	9.7%	3.8%	54.2*	60.6*	-34.9%
COCCN(C(=O)C1CC(=O)N(Cc2ccccc2)C1)c1nc(-c2ccc([N+](=O)[O-])cc2)cs1 (stereo not drawn)	/	?	/	/	73.4%
O=c1oc(-c2ccccc2)nc2sc3c(c12)CCCC3	2.7%	3.4%	40.9*	123.8*	-20.3%
COc1ccc(C(=O)N/N=C/c2ccc(OC)c(CN3CCCc4ccccc43)c2)cc1	?	-1.5%	9.4*	1.1	-33.6%
